# Experimental data: PubChem BioAssay (NCATS)
# Several values for one entry are separate records, joined by “and”; a condition that tells them apart may be missing. Equal values may be shown once. Records with an inconclusive call do not appear. Activity calls are given as the source filed them. Unless noted, the call rests on the fitted dose curve; in most records, active means well fitted curve in the direction sought with a large enough effect; inconclusive means small, poorly fitted or top-dose-only effect, or another doubt; inactive means no such curve, though single readings can be large; an effect the other way counts as inactive or inconclusive.
# Key:
# [1] = NS1 protein of Zika virus - qHTS assay to identify small molecule inhibitors in human HEK 293 cells (AID 1347053); further: nearly all actives have a fitted effect of over 55% in size; further: potency means the concentration at half of the fitted maximal effect
# Procedure, shortened: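 Compound-treated (1 h pre-infection) HEK 293 cells infected with ZIKV MR766, MOI = 0.5; after 24 h at 37 C, NS1 read by TR-FRET; data normalized to uninfected and infected controls.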
# [2] = qHTS of pediatric cancer cell lines to identify multiple opportunities for drug repurposing: Primary screen for TC32 cells (AID 1347089); further: nearly all actives have a fitted effect of over 60% in size; further: potency means the concentration at half of the fitted maximal effect
# Procedure, shortened: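 Luminescent ATP read-out (CellTiter-Glo) of metabolically active TC32 cells after 48 h exposure. Concentration-response curves came from 11-point (MIPE, 0.78 nM–46 µM) or 8-point (NPC, 0.59 nM–46 µM) primary titrations; follow-up used 11 points.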
# [3] = qHTS of pediatric cancer cell lines to identify multiple opportunities for drug repurposing: Primary screen for SJ-GBM2 cells (AID 1347091); further: potency means the concentration at half of the fitted maximal effect
# Procedure, shortened: (§1)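 Viability measured as metabolically active cells via CellTiter-Glo luminescence following 48 hours of compound exposure, 11-point dilutions in confirmatory testing. 500-1,000 cells/well plated 5 hours before dosing; controls were DMSO and 2.3 µM bortezomib.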
# [4] = qHTS of pediatric cancer cell lines to identify multiple opportunities for drug repurposing: Primary screen for A673 cells (AID 1347092); further: nearly all actives have a fitted effect of over 45% in size; further: potency means the concentration at half of the fitted maximal effect
# Procedure, shortened: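 Cell viability of A673 measured by CellTiter-Glo ATP luminescence after 48 hours compound exposure. Dilution series spanned 0.78 nM to 46 µM (MIPE, 11-point) or 0.59 nM to 46 µM (NPC, 8-point); bortezomib 2.3 uM positive control.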
# [5] = qHTS of pediatric cancer cell lines to identify multiple opportunities for drug repurposing: Primary screen for SK-N-MC cells (AID 1347093); further: potency means the concentration at half of the fitted maximal effect
# Procedure, shortened: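 Metabolically active cells were quantified by ATP-dependent luminescence (CellTiter-Glo, 15 min at room temperature) following 48 h treatment. Cells had been plated at 500-1,000 per well and settled for 5 h beforehand.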
# [6] = qHTS of pediatric cancer cell lines to identify multiple opportunities for drug repurposing: Primary screen for U-2 OS cells (AID 1347096); further: nearly all actives have a fitted effect of over 50% in size
# Procedure, shortened: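 Viability after 48 h compound treatment at 37C, 500-1,000 cells/well, read as ATP luminescence with CellTiter-Glo. Primary screens used 11-point (MIPE, 0.78 nM-46 µM) or 8-point (NPC, 0.59 nM-46 µM) final concentrations; follow-up screens used 11-point dilutions.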
# [7] = target: T1, Tyrosine-protein phosphatase non-receptor type substrate 1 (Homo sapiens) + Leukocyte surface antigen CD47 (Homo sapiens) (UniProt P78324+Q08722); experiment: CD47-SIRPalpha protein protein interaction - LANCE assay qHTS validation (AID 1347057; active means well fitted curve in the direction sought with a large enough effect in the signal ratio, with a control signal flat, not every such curve was filed as active; the % refers to the signal ratio; further: series mostly up to about 38 µM)
# Procedure, shortened: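 Inhibition of soluble CD47/SIRPalpha ectodomain association by titrated compounds, measured as 665/615 nm time-resolved FRET ratio after sequential 30 min room-temperature incubations.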
# [8] = target: T1, Tyrosine-protein phosphatase non-receptor type substrate 1 (Homo sapiens) + Leukocyte surface antigen CD47 (Homo sapiens); experiment: CD47-SIRPalpha protein protein interaction - HTRF assay qHTS validation (AID 1347058; active means well fitted curve in the direction sought with a large enough effect in the signal ratio, not every such curve was filed as active; the % refers to the signal ratio; further: series mostly up to about 38 µM)
# Procedure, shortened: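 Soluble extracellular domains (6His-CD47, Avi-tag-biotinylated SIRPalpha) in PBS pH 7.4 with 0.05% IGEPAL CA-630. Compounds were preincubated 30 min at RT with CD47 and anti-His-Eu, then SIRPalpha and SAV-XL665 were added. TR-FRET 665/615 ratio.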
# [9] = target: Parathyroid hormone/parathyroid hormone-related peptide receptor (Homo sapiens) (UniProt Q03431); experiment: qHTS for PTHR1 Agonists: Optimization Screen against the NCGC LOPAC library (AID 1347079);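 further: GloSensor cAMP luminescence in HEK-293 GP2 cells expressing human PTHR1 with IBMX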
# Procedure, shortened: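 Signal increase flags agonism. GP2 cells, derived from HEK-293, express human PTHR1 and a GloSensor cAMP construct.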
# [10] = qHTS of pediatric cancer cell lines to identify multiple opportunities for drug repurposing: Primary screen for DAOY cells (AID 1347090); further: nearly all actives have a fitted effect of over 55% in size; further: potency means the concentration at half of the fitted maximal effect
# Procedure, shortened: as §1
# [11] = qHTS of pediatric cancer cell lines to identify multiple opportunities for drug repurposing: Primary screen for BT-37 cells (AID 1347094); further: potency means the concentration at half of the fitted maximal effect
# Procedure, shortened: (§2)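 Primary screen of approved and investigational compounds on cells in growth media at 37 degrees C, 5% CO2. MIPE set at 11-point and NPC set at 8-point dilutions; viability scored by ATP-based luminescence at 48 hours.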
# [12] = qHTS of pediatric cancer cell lines to identify multiple opportunities for drug repurposing: Primary screen for NB-EBc1 cells (AID 1347095); further: potency means the concentration at half of the fitted maximal effect
# Procedure, shortened: as §2
# [13] = qHTS of pediatric cancer cell lines to identify multiple opportunities for drug repurposing: Primary screen for Saos-2 cells (AID 1347097); further: nearly all actives have a fitted effect of over 40% in size; further: potency means the concentration at half of the fitted maximal effect
# Procedure, shortened: as §2
# [14] = qHTS of pediatric cancer cell lines to identify multiple opportunities for drug repurposing: Primary screen for NB1643 cells (AID 1347099); further: nearly all actives have a fitted effect of over 50% in size; further: potency means the concentration at half of the fitted maximal effect
# Procedure, shortened: as §2
# [15] = qHTS of pediatric cancer cell lines to identify multiple opportunities for drug repurposing: Primary screen for SK-N-SH cells (AID 1347098); further: potency means the concentration at half of the fitted maximal effect; nearly all actives have a fitted effect of over 65% in size
# Procedure, shortened: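 Cells (500-1,000/well) rested 5 h, then received compounds for 48 h; metabolically active cells were measured by CellTiter-Glo luminescence. Final concentrations spanned up to 46 µM (MIPE, 11-point) or 0.59 nM-46 µM (NPC, 8-point) in primary screens, 11-point in follow-ups.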
# T1 sequence (P78324 whole entry, looked up, the tested form may be a part): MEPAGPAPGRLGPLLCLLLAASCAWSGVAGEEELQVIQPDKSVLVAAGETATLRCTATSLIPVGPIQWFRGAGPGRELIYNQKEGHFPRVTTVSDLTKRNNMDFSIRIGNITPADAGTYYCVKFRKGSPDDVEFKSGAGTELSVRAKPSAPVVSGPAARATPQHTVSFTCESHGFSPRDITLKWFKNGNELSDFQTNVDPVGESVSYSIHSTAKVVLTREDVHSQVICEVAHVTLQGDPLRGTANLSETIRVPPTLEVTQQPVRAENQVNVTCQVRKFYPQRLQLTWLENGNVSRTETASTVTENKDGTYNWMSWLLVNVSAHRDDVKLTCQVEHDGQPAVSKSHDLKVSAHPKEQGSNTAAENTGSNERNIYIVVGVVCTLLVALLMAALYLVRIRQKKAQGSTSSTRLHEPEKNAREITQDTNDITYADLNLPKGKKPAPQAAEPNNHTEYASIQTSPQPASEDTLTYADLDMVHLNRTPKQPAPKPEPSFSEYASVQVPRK
# T1 sequence (Q08722 whole entry, looked up, the tested form may be a part): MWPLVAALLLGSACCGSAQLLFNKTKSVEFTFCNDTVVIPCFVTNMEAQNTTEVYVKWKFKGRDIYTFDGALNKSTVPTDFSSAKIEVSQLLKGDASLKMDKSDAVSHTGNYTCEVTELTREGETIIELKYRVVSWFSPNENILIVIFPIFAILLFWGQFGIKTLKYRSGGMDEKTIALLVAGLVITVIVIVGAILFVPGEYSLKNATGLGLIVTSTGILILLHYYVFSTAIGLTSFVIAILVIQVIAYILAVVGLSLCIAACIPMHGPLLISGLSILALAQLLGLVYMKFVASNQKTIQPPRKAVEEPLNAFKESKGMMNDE
# Sequence of Parathyroid hormone/parathyroid hormone-related peptide receptor (Homo sapiens) (Q03431 whole entry, looked up): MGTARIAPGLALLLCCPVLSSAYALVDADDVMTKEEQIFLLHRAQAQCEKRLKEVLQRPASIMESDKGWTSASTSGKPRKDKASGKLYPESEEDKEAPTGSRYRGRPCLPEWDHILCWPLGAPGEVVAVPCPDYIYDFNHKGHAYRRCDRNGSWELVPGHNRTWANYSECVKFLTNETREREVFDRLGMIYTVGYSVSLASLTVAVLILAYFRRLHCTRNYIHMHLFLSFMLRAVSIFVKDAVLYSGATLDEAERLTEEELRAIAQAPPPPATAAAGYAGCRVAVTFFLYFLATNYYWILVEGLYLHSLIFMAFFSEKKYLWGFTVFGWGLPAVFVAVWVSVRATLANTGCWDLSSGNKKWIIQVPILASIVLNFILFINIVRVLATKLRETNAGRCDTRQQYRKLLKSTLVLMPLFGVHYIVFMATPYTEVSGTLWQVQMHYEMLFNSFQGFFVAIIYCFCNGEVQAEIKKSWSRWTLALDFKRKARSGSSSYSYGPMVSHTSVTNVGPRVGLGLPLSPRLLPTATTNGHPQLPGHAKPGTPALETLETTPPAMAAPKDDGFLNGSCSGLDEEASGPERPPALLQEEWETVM
compound,measurement,setting,value
O=c1[nH]c(-c2ccc(C(F)(F)F)cc2)nc2c1CSCC2,Potency,[1],inactive
same,Potency,[2],inactive
same,Potency,[3],inactive
same,Potency,[4],14.8 µM (active)
same,Potency,[5],13.2 µM (active)
same,Potency,[6],inactive
Cc1cc2c(C(C)C)c(O)c(O)c(C=O)c2c(O)c1-c1c(C)cc2c(C(C)C)c(O)c(O)c(C=O)c2c1O,outcome,[7],inactive
same,outcome,[8],inactive
same,outcome,[9],inactive
same,Potency,[2],inactive
same,Potency,[10],21.1 µM (active) and 14.8 µM (active)
same,Potency,[3],4.22 µM (active) and 3.72 µM (active)
same,Potency,[4],23.5 µM (active)
same,Potency,[5],5.96 µM (active) and 9.35 µM (active)
same,Potency,[11],15.5 µM (active) and 24.3 µM (active)
same,Potency,[12],3.76 µM (active) and 2.96 µM (active)
same,Potency,[6],inactive
same,Potency,[13],8.41 µM (active) and 16.6 µM (active)
same,Potency,[14],8.41 µM (active) and 7.43 µM (active)
COc1ccc(C2=N[C@H](c3ccc(Cl)cc3)[C@H](c3ccc(Cl)cc3)N2C(=O)N2CCNC(=O)C2)c(OC(C)C)c1,Potency,[2],inactive
same,Potency,[10],23.5 µM (active)
same,Potency,[3],14.8 µM (active)
same,Potency,[4],14.8 µM (active)
same,Potency,[5],2.64 µM (active)
same,Potency,[11],7.69 µM (active)
same,Potency,[12],0.743 µM (active)
same,Potency,[13],23.5 µM (active)
same,Potency,[15],3.83 µM (active)
same,Potency,[14],2.64 µM (active)
CCOC(=O)N[C@@H]1CC[C@@H]2[C@@H](C1)C[C@H]1C(=O)O[C@H](C)[C@H]1[C@@H]2C=Cc1ccc(-c2cccc(F)c2)cn1,Potency,[1],inactive
same,Potency,[2],inactive
same,Potency,[5],16.6 µM (active)
same,Potency,[13],5.9 µM (active)
same,Potency,[15],21.5 µM (active)
same,Potency,[14],16.6 µM (active)
Nc1cccc(S(=O)(=O)N2CCCN(S(=O)(=O)c3ccc4c(c3)OCCO4)CC2)c1,Potency,[2],inactive
same,Potency,[10],inactive
same,Potency,[4],inactive
same,Potency,[5],inactive
same,Potency,[11],inactive
same,Potency,[12],inactive
same,Potency,[6],inactive
C[C@H](NC(=O)Cc1cc(F)cc(F)c1)C(=O)N[C@@H]1C(=O)N(C)c2ccccc2-c2ccccc21,Potency,[2],inactive
same,Potency,[10],11.8 µM (active)
same,Potency,[3],inactive
same,Potency,[4],7.43 µM (active)
same,Potency,[5],5.26 µM (active)
same,Potency,[12],inactive
same,Potency,[6],inactive
same,Potency,[14],6.62 µM (active)
Cn1cnc2c(F)c(Nc3ccc(Br)cc3Cl)c(C(=O)NOCCO)cc21,Potency,[2],inactive
same,Potency,[10],14.8 µM (active)
same,Potency,[4],2.35 µM (active)
same,Potency,[5],2.64 µM (active)
CCCCCCCc1ccc(CCc2cccc(O)c2C(=O)O)cc1,Potency,[2],inactive
same,Potency,[5],9.35 µM (active)
same,Potency,[6],inactive
same,Potency,[13],inactive
same,Potency,[14],inactive
Nc1nc2[nH]cc(CCc3ccc(C(=O)N[C@@H](CCC(=O)O)C(=O)O)cc3)c2c(=O)[nH]1,Potency,[2],4.66 µM (active)
same,Potency,[10],inactive
same,Potency,[5],0.132 µM (active)
same,Potency,[11],inactive
same,Potency,[12],1.48 µM (active)
same,Potency,[6],inactive
Cc1cc([C@@H](C)Nc2ccccc2C(=O)O)c2nc(N3CCOCC3)cc(=O)n2c1,Potency,[2],12 µM (active)
same,Potency,[10],0.679 µM (active)
same,Potency,[3],13.6 µM (active)
same,Potency,[5],0.191 µM (active)
same,Potency,[11],55.9 µM (active)
same,Potency,[12],24.1 µM (active)
same,Potency,[6],inactive
same,Potency,[13],9.59 µM (active)
same,Potency,[15],9.87 µM (active)
same,Potency,[14],6.05 µM (active)
Cc1ccnc(NS(=O)(=O)c2ccc(NC(=O)Nc3ccc(S(=O)(=O)Nc4nccc(C)n4)cc3)cc2)n1,Potency,[2],inactive
same,Potency,[10],inactive
same,Potency,[11],10.9 µM (active)
same,Potency,[12],14.8 µM (active)
same,Potency,[6],inactive
COCC(=O)NCC=Cc1ccc2ncnc(Nc3ccc(Oc4ccc(C)nc4)c(C)c3)c2c1,Potency,[2],inactive
same,Potency,[4],4.69 µM (active)
same,Potency,[6],inactive
same,Potency,[13],16.6 µM (active)
same,Potency,[14],20.9 µM (active)
Cc1cc2c(F)c(Oc3ncnn4cc(OC[C@@H](C)O)c(C)c34)ccc2[nH]1,Potency,[1],0.935 µM (active)
same,Potency,[3],10.5 µM (active)
same,Potency,[5],0.264 µM (active)
same,Potency,[11],27.3 µM (active)
same,Potency,[12],13.2 µM (active)
same,Potency,[13],18.7 µM (active)
CCCS(=O)(=O)Nc1ccc(F)c(C(=O)c2c[nH]c3ncc(Cl)cc23)c1F,Potency,[1],inactive
same,Potency,[2],inactive
same,Potency,[4],18.7 µM (active)
same,Potency,[5],4.18 µM (active)
same,Potency,[13],11.8 µM (active)
same,Potency,[15],19.2 µM (active)
COc1cc(F)c(F)c(Nc2ccc(I)cc2F)c1NS(=O)(=O)C1(C[C@H](O)CO)CC1,Potency,[1],inactive
same,Potency,[2],inactive
same,Potency,[5],16.6 µM (active)
same,Potency,[11],inactive
same,Potency,[12],inactive
same,Potency,[14],inactive
NC(=O)c1ccc(I)c([N+](=O)[O-])c1,Potency,[2],inactive
same,Potency,[10],inactive
same,Potency,[3],inactive
same,Potency,[4],18.7 µM (active)
same,Potency,[5],3.72 µM (active)
same,Potency,[11],inactive
same,Potency,[12],inactive
same,Potency,[6],inactive
same,Potency,[13],inactive
